pPAFAH inh = pPAFAH (human) enzyme inhibition. recombinant pPAFAH, FP-rhodamine probe fluorescence polarization. inhibition, % at 3.39 µM. 1.5% of 330,000 active. AID 463082;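 active = inhibition above the mean inhibition across the screen plus 3 SD, cut at about 25% in these data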;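 also: inhibitors block binding of the rhodamine activity-based probe so polarization drops; 0% = enzyme with DMSO and 100% = wells lacking pPAFAH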
PAFAH1B3 FP inh = PAFAH1B3 (human) inhibition | Q15102 | recombinant PAFAH1B3, FP-rhodamine probe, fluorescence polarization | inhibition, % at 3.39 µM | 0.28% of 340,000 active | AID 492972;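 active = inhibition above the screen-wide average of all tested compounds plus 3 SD, cut at about 25% in these data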;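 also: 0% = enzyme with DMSO only and 100% = wells lacking PAFAH1B3 protein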
Target sequence (Q15102 whole entry, looked up): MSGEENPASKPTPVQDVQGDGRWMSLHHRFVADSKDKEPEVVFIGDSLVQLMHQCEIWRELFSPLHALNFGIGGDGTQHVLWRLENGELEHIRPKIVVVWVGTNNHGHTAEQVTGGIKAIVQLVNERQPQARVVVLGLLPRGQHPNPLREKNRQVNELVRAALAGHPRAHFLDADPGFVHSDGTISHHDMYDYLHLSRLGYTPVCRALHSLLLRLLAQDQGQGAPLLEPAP
PAFAH2 inh = PAFAH2 (human) inhibition; Q99487; recombinant PAFAH2, FP-rhodamine activity probe, fluorescence polarization; inhibition, % at 3.39 µM; 0.99% of 340,000 active; AID 492956;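 active = inhibition above the mean over all tested compounds plus 3 SD, cut at about 30% in these data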;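 also: inhibitors block probe labeling of enzyme so polarization drops; 0% = enzyme with DMSO and 100% = wells lacking PAFAH2 protein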
TCR CD3 inh = inhibitors of human TCR-CD3 interaction | TAMRA-labeled TCR probe fluorescence, biochemical | inhibition, % at 9.4 µM | 0.37% of 360,000 active | AID 651800; in the data active = inhibition above about 19%;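 also: recombinant mutant TCR 2C K166C tagged with TAMRA read by polarization; 0% = receptor in buffer alone and 100% = receptor with positive control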
PAFAH1B2 FP inh = PAFAH1B2 (human) inhibition | recombinant PAFAH1B2, FP-rhodamine activity probe, fluorescence polarization | inhibition, % at 3.39 µM | AID 492953 | P68402 | 1.2% of 340,000 active;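 active = inhibition above the mean of all tested compounds plus 3 SD, cut at about 24% in these data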;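 also: 0% = enzyme with DMSO and 100% = wells lacking PAFAH1B2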
Target sequence (P68402 whole entry, looked up): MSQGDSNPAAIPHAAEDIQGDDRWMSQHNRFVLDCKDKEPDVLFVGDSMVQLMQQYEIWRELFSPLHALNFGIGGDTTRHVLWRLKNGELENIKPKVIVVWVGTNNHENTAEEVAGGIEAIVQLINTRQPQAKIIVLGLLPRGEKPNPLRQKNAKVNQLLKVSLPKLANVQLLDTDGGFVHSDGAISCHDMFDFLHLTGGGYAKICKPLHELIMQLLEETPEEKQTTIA
* = called active by the depositor; nt = no result shown. The list is not random: actives were taken first. Their share in the collection is about 2.7%.

SMILES	pPAFAH inh	PAFAH1B3 FP inh	PAFAH2 inh	TCR CD3 inh	PAFAH1B2 FP inh
CC(C)c1ccc(-c2nc(N3CCOCC3)[nH]c(=O)c2C#N)cc1	4	7	0	0	33*
N#CC1=C(N)OC2=C(CC/C2=C\c2ccccc2Cl)C1c1ccccc1Cl (stereo not given)	19	-11	-6	7	-3
CCOc1ccc2c(c1)c(C(C)=O)c(C)n2-c1ccccc1	26*	3	-7	-1	0
CC(C)(C)C1CCC(=O)C(C2(O)C(=O)Nc3ccccc32)C1 (stereo not given)	5	10	0	0	27*
COC(=O)c1ccc(CN2C(=O)[C@]3(OCCC=C[C@H]3C)c3ccccc32)cc1	nt	nt	nt	5	nt
COCc1cc(N2CCN(C(=O)OC(C)(C)C)C[C@H]2C)ccc1N1CC[C@H](O)C1	nt	nt	nt	3	nt
COCCCNC(=O)[C@H]1O[C@@H](n2cnc3c(=O)[nH]c(N)nc32)[C@H](O)[C@@H]1O	nt	nt	nt	3	nt
O=C1NC(Cc2ccc(O)cc2)c2nc3cc(Cl)ccc3c(=O)n2-c2cc3ccccc3cc21 (stereo not given)	nt	nt	nt	8	nt
CC1CCN(S(=O)(=O)c2ccc(N=NC3=C(O)CC(C)(C)CC3=O)cc2)CC1	3	3	-7	-2	45*
Cc1cc(NC(=S)N(Cc2ccc(Br)cc2)Cc2ccc(C(=O)O)cc2)ccc1Cl	4	5	2	8	32*
Cc1cccc(NS(=O)(=O)c2csc(C(N)=O)c2)c1C	27*	2	-3	0	-6
CCn1c(SCC(N)=O)nc2c(c1=O)C1(CCCC1)Cc1ccccc1-2	5	-2	7	-2	31*
COC(=O)[C@@]1(Cc2ccc(OC)cc2)[C@H]2c3cc(C(=O)N4CCCC4)n(Cc4ccc(S(C)(=O)=O)cc4)c3C[C@H]2CN1C(=O)c1ccccc1	nt	nt	nt	-6	nt
Cc1cc(C)c(OCC(=O)OCC(=O)NC2CCC(C)CC2)c(C)c1 (stereo not given)	26*	3	-3	-2	6
Cc1ncc(CSc2ccc(Cl)cc2)c(CO)c1O	0	6	1	-4	27*
CC[C@H](C)Cc1cn([C@@H](CCCN=C(NC(=O)OC(C)(C)C)NC(=O)OC(C)(C)C)C(=O)NCCCCCCCCCCC(=O)N2CCN(C(=O)OC(C)(C)C)CC2)nn1	9	27*	4	nt	12
COc1cc(/C=N/n2c(-c3ccc4c(c3)NC(=O)CO4)csc2=Nc2cccc(C)c2)ccc1O	34*	12	0	-6	9
Cc1ccc(CCNS(=O)(=O)c2ccc(C)cc2)cc1	19	3	-5	1	26*
Cc1cc(C(=O)COc2cccc3cccnc23)c(C)n1C	26*	7	26	11	13
COc1ccc(N(C)S(=O)(=O)c2cccc(C(=O)Nc3nnc(C4CC4)s3)c2)cc1	5	7	3	6	2
O=C(COC(=O)c1c(Cl)cccc1Cl)NC1CCCCCCC1	10	6	7	2	12
C=CCn1cccc(C(=O)Nc2ccc(Cl)cc2)c1=O	8	6	0	8	5
O=C(Cn1nc(Cc2cccnc2)c2ccccc2c1=O)Nc1ccccc1F	25*	1	1	1	1
COc1ccc(O)c(C(=O)c2cc(SCC(=O)O)c3nc4sc5c(c4c(=O)n3c2)CCCC5)c1	28*	15	-5	-8	1
Cc1nn(-c2ccc(F)cc2)c2sc(C(=O)N3CCCCCC3)cc12	4	5	0	5	0
SMILES	pPAFAH inh	PAFAH1B3 FP inh	PAFAH2 inh	TCR CD3 inh	PAFAH1B2 FP inh
COCC(=O)Nc1ccc(S(=O)(=O)Nc2onc(C)c2C)cc1	nt	nt	nt	-4	nt
COCCCn1c(SCC(=O)Nc2sc3c(c2C#N)CCCC3)nnc1-c1ccncc1	26*	3	11	-2	0
O=C(Nc1cccc(S(=O)(=O)N2CCCCC2)c1)Nc1ccc(Cl)cc1Cl	-52	-106	-118	-5	-62
O=c1cc(-c2ccccc2Cl)oc2ccc([N+](=O)[O-])c(O)c12	3	4	4	2	4
O=C(COC(=O)CSc1ccc([N+](=O)[O-])cc1)NCCCc1ccccc1	20	2	0	-6	30*
CS(=O)(=O)c1ccc2c(c1)sc1nc(=O)c(/C=C3/C=CC(=O)C(O)=C3)c(N)n12	20	28*	58*	14	53*
O=S(=O)(c1ccc(Cl)cc1)N1CCCC1c1nc2ccccc2s1 (stereo not given)	30*	-1	-1	-10	7
C[C@@H]1ON(C)[C@H]2C[C@H]3c4[nH]c5c(-c6cccc(Cl)c6)cccc5c4CCN3C(=O)[C@@H]12	nt	nt	nt	-3	nt
COc1ccccc1-c1cccc2c3c([nH]c12)[C@@H]1C[C@H]2[C@@H](C(=O)N1CC3)[C@H](C)ON2C	nt	nt	nt	4	nt
O=C(Nc1cc(S(=O)(=O)N2CCCCC2)ccc1O)c1ccccc1NS(=O)(=O)c1ccc(F)c(F)c1	34*	-10	48*	0	43*
CC1(C)CC(=O)C=C(c2cccc(OC(=O)c3ccc(-c4ccccc4)cc3)c2)C1=O	nt	nt	nt	-9	nt
Cc1noc(/C=C/N(C)C)c1S(=O)(=O)N1CCCC(C(=O)NCCC2=CCCCC2)C1 (stereo not given)	25*	2	-2	3	20
CCOc1cc(/C=C(/NC(C)=O)C(=O)O)cc(Cl)c1OCc1ccc(Br)cc1	31*	4	10	7	6
Cc1cccc(CS(=O)(=O)Cc2ccc(C(=O)NCc3ccco3)o2)c1	25*	3	3	11	-6
O=C(O)c1ncn(Cc2ccc(Br)cc2)c1C(=O)O	1	8	9	0	25*
Oc1ccc(Br)cc1C=Nc1ccc2c3c(cccc13)CC2	28*	13	6	14	5
CN1CCN(c2nc(Nc3ccc(F)cc3)nc(Nc3ccc(F)cc3)n2)CC1	-7	6	8	-6	2
CCc1ccc(NC(=O)C(C)OC(=O)CC(NC(C)=O)c2ccccc2)cc1 (stereo not given)	3	0	-7	6	-7
CCC(C)[C@H]1CNCCN1CCc1cc(C(F)(F)F)cc(C(F)(F)F)c1 (stereo not given in full)	-3	0	9	-3	2
O=c1[nH]c(=O)n(CCCc2ccccc2)cc1-c1ccccc1	nt	13	4	-4	-2
CCc1ccc(-c2nc(CSCC(=O)N3CCN(c4ccccn4)CC3)c(C)o2)cc1	8	3	-1	0	44*
CCOC(=O)C1CCN(C(=O)COC(=O)Cc2ccc(Cl)cc2)CC1	30*	6	11	-2	8
COc1ccc(N(CC(=O)N2CCN(c3ccccc3F)CC2)S(=O)(=O)c2ccc(C)cc2)cc1	2	4	-1	-2	-2
C/C(=N/OC(=O)C1CC1c1ccccc1)c1ccccc1 (stereo not given)	13	6	32*	3	46*
CCc1cc2c(nc1CC)CCCN2S(=O)(=O)c1cccs1	nt	nt	nt	7	nt
O=C(Nc1ccccc1)ON=C1c2ccccc2-c2ccccc21	-7	21	-2	9	6
COC(=O)c1cc2c(c3c4cc(F)ccc4n(C(=O)c4ccccc4)c13)C(=O)N(C1CCCCC1)C2	nt	nt	nt	-9	nt
